The results in this text go back to PubChem BioAssay AID1224817 (Yan Lab, Georgia Cancer Center, Augusta University, 2016).

Each structure is given as a SMILES string. Where “and” joins values, the source holds several entries; their conditions need not be identical. Identical values can stand only once. Among all 2,000 compounds or so, about 25 (1%) were called active.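 The calls were made as follows: active = log2 luciferase ratio at or below -0.5849, meaning signal at two thirds of solvent-only control or lower; inactive = the rest.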 The entries come from a sample that favours actives as a whole.

This assay is described as follows: inhibitors of EIF4E gene expression, primary screen, cell-based, HT1080, luciferase reporter (AID 1224817).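 Also: luciferase reports endogenous eIF4E expression since it is co-expressed from the native EIF4E locus.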 To be noted: HT1080 EIF4E-luc2 knock-in reporter, 16 h, at 2.5 µM, hits give low values.
For `CC(CSC(=N)N)C(N)=O` (stereo not drawn), the log2 luciferase activity ratio was 0.0537 (inactive).
The figure for `NCC(=O)C(O)C(O)C(O)CO` (stereo not drawn) is 0.229 (inactive); for `O=C(O)c1cccc(CN2CCCCC2)c1` it is 0.0092 (inactive).
The figure for `NC(=O)/C(=C\c1ccncc1)c1cccc2ccccc12` is -0.0804 (inactive).
In the case of `C[C@@H]1C(=O)C[C@H]2C(C)(C)CCC[C@]2(C)[C@@]1(O)CCc1ccoc1`, the log2 luciferase activity ratio is -0.608 (active).
Consider `OC(c1cc(C23CC4CC(CC(C4)C2)C3)nc2c(Cl)cc(Cl)cc12)C1CCCCN1` (stereo not drawn), for which the log2 luciferase activity ratio is 0.104 (inactive).
As for `CNC(c1ccncc1)C(NC)c1ccncc1` (stereo not drawn), the log2 luciferase activity ratio was 0.0459 (inactive).
On to `Cc1ccn2c(CCc3nnc4cc(C)ccn34)nnc2c1`, for which the log2 luciferase activity ratio is -0.0744 (inactive).
Take `NC(=O)N/N=C1/CCC(O)CC1CC(=O)O` (stereo not drawn): the log2 luciferase activity ratio was -0.0076 (inactive).
The same measure for `Cc1[nH]n(-c2ccc(S(=O)(=O)O)cc2)c(=O)c1N=Nc1ccccc1`: 0.391 (inactive).
Take `Oc1ccc(Cc2nccc3cc(O)c(O)cc23)cc1O`: the log2 luciferase activity ratio is -0.044 (inactive).
The figure for `O=C(Nc1ccc(Nc2ccc3c(c2)C(=O)c2ccccc2C3=O)c2c1C(=O)c1ccccc1C2=O)c1ccccc1` is 0.326 (inactive); for `O=C(O)CC1OCC=C2C[N+]3([O-])CCC45c6ccccc6NC4C1C2CC53` (stereo not drawn) it is 0.195 (inactive).
For the molecule `NC(N)=NC(N)=Nc1c(F)c(F)c(F)c(F)c1F`, the log2 luciferase activity ratio is 0.115 (inactive).
Consider `Cc1ccc(C)c(C2NC(=O)c3ccccc3N2)c1` (stereo not drawn), for which the log2 luciferase activity ratio was -0.685 (active).
Consider `Nc1nccc(Nc2ccc(S(N)(=O)=O)cc2)n1`, for which the log2 luciferase activity ratio was -0.103 (inactive).
On to `N=C(N)SCCN1CCCCC1`, for which the log2 luciferase activity ratio was 0.0135 (inactive).
Turning to `O=C(O)c1ccc(Cc2ccccc2C(=O)O)cc1`, the log2 luciferase activity ratio is -0.21 (inactive).
On to `CSc1nc(C)cc(Nc2ccc(O)c(CN3CCOCC3)c2)n1`, for which the log2 luciferase activity ratio was 0.0575 (inactive).
Take `CCC(C(=O)C(C)C(O)C(C)CCc1ccc(C)c(O)c1C(=O)O)C1OC(CC)(C2CCC(O)(CC)C(C)O2)CC1C` (stereo not drawn): the log2 luciferase activity ratio was -0.243 (inactive).
In the case of `CC(C)C(Nc1ncnc2nc[nH]c12)C(=O)O` (stereo not drawn), the log2 luciferase activity ratio is 0.37 (inactive).
The figure for `O=C(O)c1nn(-c2ccc(Cl)cc2)c2c1C(=O)c1ccccc1C2=O` is 0.061 (inactive); for `NC(CCCCO)C(=O)O` (stereo not drawn) it is 0.0343 (inactive); for `Cc1ncc(COP(=O)(O)O)c(C)c1O` it is 0.148 (inactive).
Regarding `O=C(O)c1ccc(C(=O)O)c(C(=O)O)c1.[NH-]C1CCCCC1[NH-].[Pt+2]`, the log2 luciferase activity ratio was 0.127 (inactive).
Take `COC(=O)[C@@]12OC[C@]34[C@H]([C@@H](O)[C@@H]1O)[C@@]1(C)C=C(OC5OC(CO)C(O)C(O)C5O)C(=O)[C@@H](C)[C@@H]1C[C@H]3OC(=O)[C@H](OC(=O)/C=C(\C)C(C)C)[C@@H]24` (stereo partly drawn): the log2 luciferase activity ratio was 0.215 (inactive).
As to `CC1/C=C/C=C/CC/C=C/C=C/C=C/C=C/C(OC2OC(C)C(O)C(N)C2O)CC2OC(CC(O)C(O)CCC(O)CC(O)CC(O)CC(=O)OC(C)C(C)C1O)CC(O)C2C(=O)O` (stereo not drawn), the log2 luciferase activity ratio is -0.0951 (inactive) and -0.0559 (inactive).
On to `CC(=O)Nc1ccc(-c2cc(C(=O)O)c3cc4ccccc4cc3n2)cc1`, for which the log2 luciferase activity ratio is 0.356 (inactive).
`Cc1cc(N)c2cc(OCCOc3ccc4nc(C)cc(N)c4c3)ccc2n1`: the log2 luciferase activity ratio is -0.0306 (inactive).
In the case of `Cc1ccc2nc(-c3ccc(NC(=O)c4ccc(N)cc4)c(S(=O)(=O)O)c3)sc2c1`, the log2 luciferase activity ratio is 0.394 (inactive).
For the molecule `CC(C)(N=NC(C)(C)C1=NCCN1)C1=NCCN1`, the log2 luciferase activity ratio was -0.215 (inactive).
For the molecule `NC(N)=N/N=C/c1ccc(O)c(C(=O)O)c1`, the log2 luciferase activity ratio was 0.267 (inactive).
The same measure for `C/C=C/c1cc2c(c(=O)o1)C(=O)[C@@H](O)[C@H](C)O2`: 0.166 (inactive); for `O=C(O)CCSC1=NCCN1`: -0.275 (inactive).
The same measure for `c1ccc2cc(-c3cc(-c4cc(-c5ccc6ccccc6c5)on4)no3)ccc2c1`: 0.0163 (inactive).
The same measure for `O=C1Nc2ccccc2/C1=N\[O-].O=C1Nc2ccccc2/C1=N\[O-].[Cu+2]`: 0.0071 (inactive); for `CCCNc1ncnc2[nH]ncc12`: -0.531 (inactive); for `COc1cccc2[nH]c(-c3ccccn3)nc12`: 1.75 (inactive).
Consider `N=C(CC(=O)Nc1ccccn1)c1ccccc1`, for which the log2 luciferase activity ratio was 0.825 (inactive).
Consider `O=C(O)c1nnsc1-c1csnn1`, for which the log2 luciferase activity ratio is -0.0043 (inactive).
With `CN(C)CCCNc1cc(O)c2c(c1O)C(=O)c1ccccc1C2=O`, the log2 luciferase activity ratio was 1.39 (inactive).
For `O=S1(=O)OC(c2ccc(O)cc2)(c2ccc(O)cc2)c2ccccc21`, the log2 luciferase activity ratio was 0.424 (inactive).
The figure for `O=[N+]([O-])c1nccn1CC(O)CN1CCCCC1` (stereo not drawn) is 0.364 (inactive); for `CC1=C2[C@H]3OC(=O)[C@@H](C)[C@@H]3CC[C@@]2(C)C=C/C1=N\O` it is -0.026 (inactive).
Turning to `COC1/C=C\C=C(/C)C(=O)NC2=CC(=O)C(N)=C(CC(C)CC(OC)C(O)C(C)C=C(C)C1OC(N)=O)C2=O` (stereo not drawn), the log2 luciferase activity ratio is -1.05 (active).
`COc1ccc2c3c(ccc2c1)NC(C(=O)O)CC3` (stereo not drawn): the log2 luciferase activity ratio was 1.85 (inactive).
For the molecule `C=C1C(=O)OC2C1C(OC(=O)/C(C)=C/C)CC(O)(CCl)C1C(OC(C)=O)C=C(C)C21O` (stereo not drawn), the log2 luciferase activity ratio is -1.14 (active).
`C=C1C(=O)OC2C1C(OC(=O)/C(C)=C/COC(C)=O)CC1(CO1)C1C(O)C=C(C)C21` (stereo not drawn): the log2 luciferase activity ratio was -0.477 (inactive).
On to `Oc1ccc2ccccc2c1CN(Cc1c(O)ccc2ccccc12)C1CCCCC1`, for which the log2 luciferase activity ratio is -0.018 (inactive).
Turning to `Cn1c([N+](=O)[O-])cnc1CN1CCN(CCO)CC1`, the log2 luciferase activity ratio is 0.268 (inactive).
As for `C[n+]1cccc(/C=C/c2ccc3cccc(O)c3n2)c1`, the log2 luciferase activity ratio was 0.721 (inactive).
The same measure for `OCCN(CO)CO`: -0.297 (inactive).
With `Nc1nc(Cl)cc(NCCO)n1`, the log2 luciferase activity ratio was -0.615 (active).
The same measure for `CC(C)(CC(=O)Nc1ccccc1)C(=O)O`: -0.26 (inactive).
As for `N=C(N)c1ccc(/C=C/c2ccc(C(=N)N)cc2)cc1`, the log2 luciferase activity ratio is -0.247 (inactive).
For the molecule `O=C(CSc1nc2ccccc2s1)c1sc2sc3ccccc3[n+]2c1[O-]`, the log2 luciferase activity ratio was 0.244 (inactive).
`CC1(C)C(CC(=O)O)CCCC1CC(=O)O` (stereo not drawn): the log2 luciferase activity ratio is -0.193 (inactive).
Turning to `O=C(N/N=C/c1ccc2c(c1)CCC2)c1ccccc1O`, the log2 luciferase activity ratio was 0.157 (inactive).
In the case of `CC(C)(C)c1ccc(CN2CCN(C(c3ccccc3)c3ccc(Cl)cc3)CC2)cc1` (stereo not drawn), the log2 luciferase activity ratio is -0.0054 (inactive).
With `O=C(O)CNc1ccc(C(=O)O)cc1`, the log2 luciferase activity ratio is -0.647 (active).
For the molecule `NC(Cc1nn[nH]n1)C(=O)O` (stereo not drawn), the log2 luciferase activity ratio was -0.174 (inactive).
Consider `Cc1c2ccccc2c(CSC(=N)N)c2ccccc12`, for which the log2 luciferase activity ratio was -2.19 (active).
For the molecule `O=C(O)c1cc(=O)[nH]c(=S)[nH]1`, the log2 luciferase activity ratio was 0.238 (inactive).
Turning to `COc1ccc(/C=N/NC(=O)O)cc1`, the log2 luciferase activity ratio is 0.161 (inactive).
For the molecule `Sc1ccc2ccccc2c1CNCc1ccccc1`, the log2 luciferase activity ratio is 0.379 (inactive).
`CCCCCC[C@H]([C@H](C)O)n1cnc2c(N)ncnc21`: the log2 luciferase activity ratio was -0.0979 (inactive).
With `COc1ccc(CNC(C)C(=O)O)cc1` (stereo not drawn), the log2 luciferase activity ratio was -0.198 (inactive).
Regarding `OCC1OC(n2cnc3c(/C=C(/O)c4ccccc4)ncnc32)C(O)C1O` (stereo not drawn), the log2 luciferase activity ratio is 1.58 (inactive).
Consider `O=C(O)CC1(C(=O)O)CCCCC1`, for which the log2 luciferase activity ratio is -0.621 (active).
In the case of `O=C(O)/C(=C\c1ccc(O)cc1)c1cccc2ccccc12`, the log2 luciferase activity ratio was -0.199 (inactive).
With `O=C1c2cccc(O)c2C(=O)c2c(OC3OC(CO)C(O)C(O)C3O)cccc21` (stereo not drawn), the log2 luciferase activity ratio is -0.141 (inactive).
As for `O=C(O)C1CC[N-]CC1.O=C(O)C1CC[N-]CC1.[NH2-].[NH2-].[Pt+4]`, the log2 luciferase activity ratio is 0.578 (inactive).
Take `CN1CCN(c2nc3c(c(=O)n(C)c(=O)n3C)n2C)CC1`: the log2 luciferase activity ratio is -0.0962 (inactive).
`COc1ccc2nc3cc(Cl)ccc3c(Nc3ccc(O)c(CN4CCN(C)CC4)c3)c2c1`: the log2 luciferase activity ratio is 0.0343 (inactive).
With `O=C(O)C1OC1C(=O)O` (stereo not drawn), the log2 luciferase activity ratio is -0.131 (inactive).
As to `CC(C)CCC[C@@H](C)[C@H]1CC[C@H]2[C@@H]3CC[C@H]4C[C@H](N)CC[C@]4(C)[C@H]3CC[C@]12C`, the log2 luciferase activity ratio is 0.0721 (inactive).
The same measure for `O=C1COC(c2ccccc2O)=NN1CCCN1CCCC1`: 0.0493 (inactive); for `O=C(O)C1CC[N-]CC1.O=C(O)C1CC[N-]CC1.[Cl][Pt+2]([Cl])([Cl])[Cl]`: -0.241 (inactive); for `CC1=CC(C2/C(=N/O)C=C(C)CC2(C)C)C(O)C(C)(C)C1` (stereo not drawn): -0.118 (inactive).
The same measure for `COc1cc2oc3cc(=O)cc4oc(-c5ccccc5)cc(c2c2c1CCC(c1ccccc1)O2)c43` (stereo not drawn): 0.143 (inactive); for `Cc1ccc(S(=O)(=O)OCC(=O)O)cc1`: 0.01 (inactive).
The figure for `CN(CCO)Cc1ncccc1O` is -0.625 (active).
As for `COc1cccc2c1C(CO)N1C(C#N)C3CC(C(=O)O)C(C1C2)N3C` (stereo not drawn), the log2 luciferase activity ratio was -1.55 (active).
For `NCCSCCC(=O)O`, the log2 luciferase activity ratio is -0.0504 (inactive).
Regarding `CC(=O)NC1CONC1=O` (stereo not drawn), the log2 luciferase activity ratio was -0.303 (inactive).
As for `NNC(=O)CCc1ccc2ccc3ccccc3c2c1`, the log2 luciferase activity ratio was -0.0063 (inactive).
On to `O=C(O)C(C1NCCS1)N1C(=O)c2ccccc2C1=O` (stereo not drawn), for which the log2 luciferase activity ratio is -0.326 (inactive).
The same measure for `CC[C@]12CCCN3CCc4c(n(c5ccccc45)C(=O)C1)[C@@H]32`: -0.317 (inactive); for `O=S1(=O)C(c2ccccc2)C(N2CCCCC2)C1C1CC2c3ccccc3C1c1ccccc12` (stereo not drawn): 0.456 (inactive).
Take `CN(C)CCN(c1ccccn1)c1ccccn1`: the log2 luciferase activity ratio was -0.0299 (inactive).
The figure for `CC1(C)CC23C4COC(=O)C2CCC1C3CC4=O` (stereo not drawn) is 0.113 (inactive).
`CCCCSCc1nc2nc(Cl)c(Cl)nc2[nH]1`: the log2 luciferase activity ratio is -0.0768 (inactive).
Consider `Cc1ncc(CSC(=N)N)n1Cc1ccccc1`, for which the log2 luciferase activity ratio was 0.207 (inactive).
